Experiment [1] deals with Voltage-gated inwardly rectifying potassium channel KCNH2 (Homo sapiens) (UniProt Q12809). Put plainly: Human Ether-a-go-go-Related Gene (hERG) channel small molecule antagonists: fluorescence cell-based qHTS assay (AID 1671200). The method in brief:
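Kinetic two-minute fluorescence traces, sampled at 1 s, were collected following thallium stimulus of U2OS cells (1000 per well) that had been cultured overnight at 37 C and loaded with FluxOR II.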

Experiment [2] concerns the target Cytochrome P450 3A4 (Homo sapiens) (UniProt P08684). Briefly: Cytochrome P450 Family 3 Subfamily A Member 4 (CYP3A4) small molecule antagonists: luciferase reporter qHTS assay (AID 1671201). The method in brief: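 Proluciferin-to-luciferin conversion by CYP3A4, NADPH-regenerated, 1 h RT; luminescence read as RLU. Ketoconazole as control.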
(In a reporter assay the amount or activity of a reporter protein is the signal.)

Experiment [3] concerns the target Cytochrome P450 1A2 (Homo sapiens) (UniProt P05177). Put plainly: Cytochrome P450 Family 1 Subfamily A Member 2 (CYP1A2) small molecule antagonists: luciferase reporter qHTS assay (AID 1671199). An outline of the steps: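 P450-Glo CYP1A2, 1536-well qHTS: enzyme/proluciferin substrate + cpd (DMSO), 10 min RT; NADPH regen, 1 h RT; detection reagent, 20 min; luminescence, RLU.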

Several values for one entry are separate records, joined by “and”; a condition that tells them apart may be missing. Equal values may be shown once. Records with an inconclusive call do not appear. Some structures have more than one record in an assay (separate samples or runs), and their calls can disagree. Activity calls are given as the source filed them. The call rests on the fitted dose curve; in most records, active means well fitted curve in the direction sought with a large enough effect in the repeat runs; inconclusive means weak or mixed curves; inactive means no such curve, though single readings can be large; an effect the other way counts as inactive or inconclusive.
Further: nearly all actives have a fitted effect of over 50% in size.
Potency means the concentration at half of the fitted maximal effect.

Sequence of Cytochrome P450 1A2 (Homo sapiens) (P05177 whole entry, looked up): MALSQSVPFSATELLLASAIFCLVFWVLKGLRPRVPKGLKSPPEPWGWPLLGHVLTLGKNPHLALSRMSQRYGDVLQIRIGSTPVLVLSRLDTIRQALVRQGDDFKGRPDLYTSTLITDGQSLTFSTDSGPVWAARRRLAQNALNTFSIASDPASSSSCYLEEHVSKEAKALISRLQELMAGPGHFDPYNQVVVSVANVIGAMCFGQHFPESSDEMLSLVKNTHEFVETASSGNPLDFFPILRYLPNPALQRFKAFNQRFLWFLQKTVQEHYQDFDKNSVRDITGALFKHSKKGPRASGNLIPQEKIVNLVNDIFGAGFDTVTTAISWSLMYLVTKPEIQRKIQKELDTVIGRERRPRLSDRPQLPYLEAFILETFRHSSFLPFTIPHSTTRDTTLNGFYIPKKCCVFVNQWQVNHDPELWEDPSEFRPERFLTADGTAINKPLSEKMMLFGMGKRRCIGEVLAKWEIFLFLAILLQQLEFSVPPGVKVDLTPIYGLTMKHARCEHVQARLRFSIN
Sequence of Voltage-gated inwardly rectifying potassium channel KCNH2 (Homo sapiens) (Q12809 whole entry, looked up): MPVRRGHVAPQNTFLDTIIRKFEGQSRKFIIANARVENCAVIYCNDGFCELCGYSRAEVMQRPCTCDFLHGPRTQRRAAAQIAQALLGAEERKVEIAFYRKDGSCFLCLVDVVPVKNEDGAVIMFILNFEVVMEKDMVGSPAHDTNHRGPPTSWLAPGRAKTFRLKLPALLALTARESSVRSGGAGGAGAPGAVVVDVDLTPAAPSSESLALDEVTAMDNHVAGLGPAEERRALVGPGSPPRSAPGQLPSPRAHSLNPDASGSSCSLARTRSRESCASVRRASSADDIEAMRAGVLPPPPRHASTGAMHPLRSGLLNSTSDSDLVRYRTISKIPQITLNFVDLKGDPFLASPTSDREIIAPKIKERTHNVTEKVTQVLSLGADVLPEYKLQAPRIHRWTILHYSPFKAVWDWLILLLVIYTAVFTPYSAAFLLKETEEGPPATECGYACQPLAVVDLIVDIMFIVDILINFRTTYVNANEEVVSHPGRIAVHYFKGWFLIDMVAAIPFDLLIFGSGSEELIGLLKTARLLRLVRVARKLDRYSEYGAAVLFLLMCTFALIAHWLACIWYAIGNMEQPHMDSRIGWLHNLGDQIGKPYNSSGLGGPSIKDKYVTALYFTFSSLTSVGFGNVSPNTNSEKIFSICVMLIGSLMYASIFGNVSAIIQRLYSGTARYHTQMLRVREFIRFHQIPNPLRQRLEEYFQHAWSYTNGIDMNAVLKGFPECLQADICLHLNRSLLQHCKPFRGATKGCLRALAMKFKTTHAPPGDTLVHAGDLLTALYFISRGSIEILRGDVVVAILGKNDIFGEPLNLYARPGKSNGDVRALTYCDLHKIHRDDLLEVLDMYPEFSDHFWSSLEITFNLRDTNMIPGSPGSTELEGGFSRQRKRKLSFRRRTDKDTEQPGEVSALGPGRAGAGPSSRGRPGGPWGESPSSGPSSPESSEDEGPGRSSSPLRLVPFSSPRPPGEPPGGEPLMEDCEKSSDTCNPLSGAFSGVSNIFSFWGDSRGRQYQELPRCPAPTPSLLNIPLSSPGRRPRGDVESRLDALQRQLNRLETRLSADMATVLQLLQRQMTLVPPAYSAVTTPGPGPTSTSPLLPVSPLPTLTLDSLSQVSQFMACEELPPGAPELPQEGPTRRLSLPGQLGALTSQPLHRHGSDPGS
Sequence of Cytochrome P450 3A4 (Homo sapiens) (P08684 whole entry, looked up): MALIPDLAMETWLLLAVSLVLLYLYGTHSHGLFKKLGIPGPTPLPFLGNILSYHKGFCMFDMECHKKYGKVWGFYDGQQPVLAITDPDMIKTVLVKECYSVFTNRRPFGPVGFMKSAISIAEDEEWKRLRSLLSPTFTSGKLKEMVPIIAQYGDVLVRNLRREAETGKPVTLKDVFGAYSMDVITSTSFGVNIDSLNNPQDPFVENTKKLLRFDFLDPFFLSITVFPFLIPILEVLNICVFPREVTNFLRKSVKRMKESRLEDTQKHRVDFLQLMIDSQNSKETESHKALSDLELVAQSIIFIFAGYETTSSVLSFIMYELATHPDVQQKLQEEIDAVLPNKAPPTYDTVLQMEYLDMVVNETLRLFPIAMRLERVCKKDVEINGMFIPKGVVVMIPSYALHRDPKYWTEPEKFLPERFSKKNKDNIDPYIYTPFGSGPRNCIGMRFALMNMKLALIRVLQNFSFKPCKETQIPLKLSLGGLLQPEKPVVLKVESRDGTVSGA

With `O=c1n(CC2CO2)c(=O)n(CC2CO2)c(=O)n1CC1CO1` (configuration not stated), the Potency entry in experiment [1] and in experiment [2] was “inactive” throughout.

As for `c1ccc2c(c1)CCCC2C1=NCCN1` (configuration not stated), the Potency entry in experiment [1] was “inactive”.

Regarding `CCCCN(CCO)CCCC`, the Potency entry in experiment [1] and in experiment [2] was “inactive” in each case.

As for `CC(=O)C1=C(C)[C@@H]2C[C@@]3(C1)[C@H](C)CC[C@H]3C2(C)C`, the Potency was 24.5 µM (active) in experiment [1] and 25.2 µM (active) in experiment [2].

As for `C=CC(=O)OCCCCCCCC`, the Potency entry in experiment [1] and in experiment [2] was “inactive” each time.

As for `CC(C)(C)c1ccc(O)c(C(C)(C)C)c1`, the Potency in experiment [3] is 35.4 µM (active) and 56.4 µM (active); in experiment [2], 35.6 µM (active).

Take `O=C(O)c1cc(Cl)cc(Cl)c1`: the Potency result in experiment [1] and in experiment [2] was “inactive” each time.

Take `CC(C)CCOCc1ccccc1`: the Potency result in experiment [1] and in experiment [2] was “inactive” each time.

As to `NC(=Nc1ccccc1)Nc1ccccc1`, the Potency in experiment [3] is 50.2 µM (active) and inactive. Besides, in experiment [2], the Potency result was “inactive”.

As to `O=C(O[C@@H]1Cc2c(O)cc(O)cc2O[C@@H]1c1cc(O)c(O)c(O)c1)c1cc(O)c(O)c(O)c1`, the Potency entry in experiment [3] and in experiment [1] was “inactive” throughout. Besides, in experiment [2], the Potency was 35.7 µM (active) and 48.5 µM (active).

As to `CCN1CCCC1CNC(=O)c1cc(S(=O)(=O)CC)c(N)cc1OC` (configuration not stated), the Potency result in experiment [3] and in experiment [2] was “inactive” each time.

In the case of `NC12CC3CC(CC(C3)C1)C2`, the Potency entry in experiment [1] is “inactive”.

In the case of `CO[Si](OC)(OC)c1ccccc1`, in experiment [1], the Potency result is “inactive”.

With `O=C1OC2(c3ccc(O)cc3Oc3cc(O)ccc32)c2ccccc21`, the Potency result in experiment [3] and in experiment [2] was “inactive” throughout. Besides, the Potency in experiment [1] is 15.5 µM (active) and inactive.

As for `Cc1cccc(O)c1C`, in experiment [3], the Potency was 46.1 µM (active). For the same compound, the Potency entry in experiment [1] and in experiment [2] was “inactive” each time.

As for `CCN(CC)C(=O)Nc1ccc(OCC(O)CNC(C)(C)C)c(C(C)=O)c1` (configuration not stated), the Potency result in experiment [3], in experiment [1] and in experiment [2] was “inactive” in each case.

As for `Nc1nc(=S)c2[nH]cnc2[nH]1`, in experiment [3], the Potency is 30.9 µM (active) and 35.6 µM (active). The Potency entry in experiment [2] was “inactive”.

On to `CN(C)c1ccc2nc3ccc(=[N+](C)C)cc-3sc2c1`, for which the Potency entry in experiment [1] was “inactive”.

For the compound `Clc1ccc2c(c1)C(N1CCNCC1)=Nc1ccccc1O2`, the Potency in experiment [1] is 43.6 µM (active) and 19 µM (active); in experiment [2], 7.96 µM (active) and 4.9 µM (active).

As for `O=Cc1ccc(Cl)cc1`, the Potency result in experiment [1] and in experiment [2] was “inactive” each time.

On to `Nc1ccc(O)cc1`, for which the Potency result in experiment [1] is “inactive”. Besides, in experiment [2], the Potency was 37 µM (active).

Turning to `NCCCCCC(=O)O`, the Potency entry in experiment [3], in experiment [1] and in experiment [2] was “inactive” throughout.

As to `CC[C@@H](N)CO`, the Potency result in experiment [1] and in experiment [2] was “inactive” in each case.
